One experiment relates to Klebsiella pneumoniae. As to conditions: Concentration 32 ug.mL-1;; ASSAY_TEST Inhibition of Bacterial Growth; detection method Absorption (OD600); MEDIA CAMHB; plate type 384well; NBS; CORNING #3640; time 18 hr.
A further experiment has as its system Candida albicans. As to conditions: Concentration 32 ug.mL-1; ASSAY_TEST Inhibition of Fungal Growth; detection method Absorption (OD530).
The next experiment has as its system Cryptococcus neoformans. To be noted: Concentration 32 ug.mL-1; ASSAY_TEST Inhibition of Fungal Growth; detection method Resazurin; Absorption (OD600-OD570); plate type 384well; NBS; CORNING #3640.

Measured potencies and affinities stand elsewhere.

We go through 39 compounds from ChEMBL document CHEMBL4513146, “CO-ADD screening of Karazin Kharkiv National University (Ukraine) compounds”.

The term Inhibition denotes the relative decrease from the control value, in per cent.

In the case of `CSc1ccc(CNC(=O)Cn2nc3c(N4CCOCC4)nccn3c2=O)cc1`, the Inhibition in the experiment with Klebsiella pneumoniae is listed as 9.81%; with Candida albicans it was 3.79%; in the experiment with Cryptococcus neoformans, -7.62%.

Regarding `Cc1ccc(NC(=O)Cn2nc3c(Sc4ccccc4)nccn3c2=O)c(Br)c1`, the Inhibition is reported as 0.72% in the experiment with Klebsiella pneumoniae, 22.67% with Candida albicans and -9.68% in the experiment with Cryptococcus neoformans.

As for `CCOc1ccc(-n2ccn3c(SCC(=O)NCc4ccc(Cl)cc4)nnc3c2=O)cc1`, the Inhibition is reported as 11.7% in the experiment on Klebsiella pneumoniae, 0.49% in the experiment on Candida albicans and -7.68% in the experiment on Cryptococcus neoformans.

For `Cc1ccc(CN(c2ccc(C(C)C)cc2)S(=O)(=O)c2cccn3c(C)nnc23)cc1`, the Inhibition in the experiment on Klebsiella pneumoniae is listed as 0.92%; in the experiment on Candida albicans, 1.03%; in the experiment on Cryptococcus neoformans it was -9.63%.

As to `Cc1cc(C)cc(N(Cc2cc(F)cc(F)c2)S(=O)(=O)c2cccn3c(C)nnc23)c1`, the Inhibition in the experiment on Klebsiella pneumoniae is recorded as 11.7%; in the experiment on Candida albicans, 0.35%; with Cryptococcus neoformans it was -11.73%.

As for `COC(=O)c1ccc(Cn2nc3ccc(S(=O)(=O)N4CCCCCC4)cn3c2=O)o1`, the figures for the Inhibition with Klebsiella pneumoniae, in the experiment with Candida albicans and in the experiment on Cryptococcus neoformans were 1.98%, -1.08% and -5.87%, respectively.

As for `COc1ccc(NC(=O)Cn2nc3ccc(SC(C)(C)C)nn3c2=O)cc1Cl`, the Inhibition in the experiment on Klebsiella pneumoniae is on record as 12.99%; in the experiment with Candida albicans it was 3.69%; in the experiment with Cryptococcus neoformans, -9.98%.

On to `COc1cccc(NC(=O)Cn2nc3c4cc(-c5ccc(Cl)cc5)nn4ccn3c2=O)c1`, for which the Inhibition is recorded as 8.34% in the experiment on Klebsiella pneumoniae, 4.47% in the experiment on Candida albicans and -4.67% in the experiment with Cryptococcus neoformans.

In the case of `Cc1cccc(C)c1NC(=O)Cn1nc2c(Sc3ccccc3)nccn2c1=O`, the Inhibition is recorded as -1.09% with Klebsiella pneumoniae, 0.55% with Candida albicans and -9.17% in the experiment with Cryptococcus neoformans.

Consider `Cc1ccc(CNC(=O)Cn2nc3c(Oc4ccccc4C)nccn3c2=O)cc1`, for which the Inhibition is on record as 12.47% in the experiment with Klebsiella pneumoniae, 1.06% in the experiment with Candida albicans and -7.58% in the experiment with Cryptococcus neoformans.

As to `CCCN(C)c1nccn2c(=O)n(CC(=O)Nc3cccc(SC)c3)nc12`, the Inhibition in the experiment on Klebsiella pneumoniae is 8.64%; in the experiment on Candida albicans, 8.61%; in the experiment on Cryptococcus neoformans it was -6.21%.

Consider `Cc1ccc(Nc2cc(C)n3c(=O)n(Cc4cc(=O)n5ccccc5n4)nc3n2)cc1F`, for which the Inhibition was 9.15% with Klebsiella pneumoniae, -0.76% in the experiment with Candida albicans and -5.54% in the experiment on Cryptococcus neoformans.

`Cc1cc(C)c(NC(=O)Cn2c(=O)c3nnc(C(C)C)n3c3ccccc32)c(C)c1`: the Inhibition in the experiment on Klebsiella pneumoniae is 11.01%; in the experiment on Candida albicans it was 4.09%; in the experiment with Cryptococcus neoformans it was -5.77%.

On to `COc1ccc(NC(=O)Cn2nc3ccc(SCc4ccc(Cl)cc4)nn3c2=O)cc1`, for which the Inhibition is recorded as 1.71% in the experiment with Klebsiella pneumoniae, 48.76% in the experiment on Candida albicans and -13.57% with Cryptococcus neoformans.

Regarding `CC(C)c1nnc2c(SCC(=O)Nc3ccc(C#N)cc3)nc3ccccc3n12`, the Inhibition was 10.23% in the experiment on Klebsiella pneumoniae, 0.55% in the experiment on Candida albicans and -7.9% in the experiment with Cryptococcus neoformans.

`COc1cc(NC(=O)Cn2nc3ccc(C(=O)NCc4ccccc4)cn3c2=O)cc(OC)c1OC`: the Inhibition with Klebsiella pneumoniae is reported as 1.38%; in the experiment on Candida albicans, 5.58%; in the experiment on Cryptococcus neoformans it was -8.4%.

In the case of `CCOc1ccccc1NC(=O)Cn1nc2c(SC3CCCCC3)nccn2c1=O`, the values for the Inhibition with Klebsiella pneumoniae, in the experiment on Candida albicans and with Cryptococcus neoformans were 10.39%, 5.31% and -21.42%, respectively.

Regarding `O=C(CSc1nnc2c(=O)n(-c3cccc(F)c3)ccn12)Nc1ccc(Br)cc1F`, the Inhibition with Klebsiella pneumoniae is 15.26%; with Candida albicans, 5.02%; with Cryptococcus neoformans, -13.45%.

`Cc1cccc(C)c1NC(=O)Cn1nc2c3cc(-c4ccc(Cl)cc4)nn3ccn2c1=O`: the Inhibition with Klebsiella pneumoniae is reported as 6.6%; with Candida albicans, -0.5%; with Cryptococcus neoformans, -16.41%.

Consider `COc1ccc(NC(=O)Cn2nc3ccc(-c4ccccc4)nn3c2=O)cc1Cl`, for which the Inhibition is -6.25% in the experiment with Klebsiella pneumoniae, 19.43% in the experiment on Candida albicans and -3.35% in the experiment on Cryptococcus neoformans.

In the case of `Cc1cc(C)cc(Oc2nccn3c(=O)n(CC(=O)Nc4ccc(Cl)cc4F)nc23)c1`, the Inhibition in the experiment on Klebsiella pneumoniae is given as 14.33%; in the experiment with Candida albicans, 0.59%; in the experiment with Cryptococcus neoformans, -7.4%.

`Cc1cccc(CN(c2ccc(Cl)cc2)S(=O)(=O)c2cccn3c(C)nnc23)c1`: the results for the Inhibition in the experiment with Klebsiella pneumoniae, with Candida albicans and in the experiment on Cryptococcus neoformans were 9.48%, 1.95% and -9.68%, respectively.

As to `COC(=O)c1sccc1NC(=O)Cn1nc2c(Oc3ccc(C)cc3)nc3ccccc3n2c1=O`, the Inhibition in the experiment on Klebsiella pneumoniae is reported as 13.09%; in the experiment with Candida albicans, 3.6%; with Cryptococcus neoformans, -31.95%.

With `COc1ccc(CNC(=O)Cn2nc3c(Oc4ccccc4C)nccn3c2=O)cc1`, the Inhibition in the experiment with Klebsiella pneumoniae is 7.26%; in the experiment on Candida albicans it was -2.47%; with Cryptococcus neoformans it was -8.82%.

Turning to `CCCCOc1ccc(-c2cc3c4nnc(SCC(=O)N(C)c5ccc(F)cc5)n4ccn3n2)cc1`, the Inhibition in the experiment with Klebsiella pneumoniae is 3.98%; in the experiment with Candida albicans, 15.18%; in the experiment on Cryptococcus neoformans it was -9.29%.

`CCc1ccccc1NC(=O)Cn1nc2c(Sc3ccccc3CC)nccn2c1=O`: the Inhibition in the experiment with Klebsiella pneumoniae is listed as 12.45%; in the experiment with Candida albicans, 3.69%; in the experiment on Cryptococcus neoformans, -11.06%.

As to `CCc1nnc2c(SCC(=O)Nc3cccc(C(C)=O)c3)nc3ccccc3n12`, the Inhibition was 17.43% in the experiment with Klebsiella pneumoniae, -0.1% in the experiment with Candida albicans and -10.94% in the experiment on Cryptococcus neoformans.

As to `COc1ccc(N(Cc2cc(F)cc(F)c2)S(=O)(=O)c2ccc3nnc(C)n3c2)cc1`, the values for the Inhibition in the experiment with Klebsiella pneumoniae, in the experiment with Candida albicans and in the experiment with Cryptococcus neoformans were 10.99%, 0.79% and -7.83%, respectively.

With `COc1ccc(-n2ccn3c(-c4ccc([N+](=O)[O-])cc4)nnc3c2=O)cc1Cl`, the results for the Inhibition with Klebsiella pneumoniae, in the experiment with Candida albicans and with Cryptococcus neoformans were 9.41%, 5.76% and -13.11%, respectively.

Regarding `O=c1c2nnc(SCc3ccccc3Cl)n2ccn1-c1ccc(F)c(F)c1`, the Inhibition with Klebsiella pneumoniae is on record as 8.56%; with Candida albicans, 3.72%; in the experiment with Cryptococcus neoformans it was -8.25%.

For the compound `CCCNC(=O)Cn1nc2n(Cc3cccs3)c(=O)c3sccc3n2c1=O`, the Inhibition in the experiment on Klebsiella pneumoniae was 9.05%; in the experiment on Candida albicans, -0.4%; with Cryptococcus neoformans, -15.54%.

As for `Cc1nnc2c(S(=O)(=O)N(Cc3ccccc3)c3ccc(C(C)C)cc3)cccn12`, the results for the Inhibition in the experiment with Klebsiella pneumoniae, in the experiment on Candida albicans and in the experiment with Cryptococcus neoformans were 8.51%, -1.81% and -8.23%, respectively.

On to `Cc1ccc(C)c(CSc2nnc3c(=O)n(-c4ccc(Br)cc4)ccn23)c1`, for which the Inhibition with Klebsiella pneumoniae is reported as 7.74%; with Candida albicans it was 3.39%; in the experiment with Cryptococcus neoformans it was -4.05%.

As for `COc1ccc(-c2cc3c4nnc(SCC(=O)Nc5cccc(C)c5C)n4ccn3n2)cc1`, the Inhibition is on record as 2.16% in the experiment on Klebsiella pneumoniae, 3.48% in the experiment with Candida albicans and -22.8% with Cryptococcus neoformans.

Take `CCc1ccc(NC(=O)Cn2nc3c4cc(-c5ccc(C)c(C)c5)nn4ccn3c2=O)cc1`: the Inhibition is 5.45% in the experiment with Klebsiella pneumoniae, 21.77% with Candida albicans and -12.06% with Cryptococcus neoformans.

With `Cc1ccc(C(=O)CSc2nnc3c(=O)n(-c4ccc(F)cc4)ccn23)c(C)c1`, the Inhibition was 5.21% in the experiment with Klebsiella pneumoniae, 2.78% in the experiment on Candida albicans and -8.55% in the experiment with Cryptococcus neoformans.

On to `CCCN(C)c1nccn2c(=O)n(CC(=O)Nc3ccc(OC)c(Cl)c3)nc12`, for which the Inhibition in the experiment with Klebsiella pneumoniae is reported as 9.65%; with Candida albicans, 7.19%; in the experiment on Cryptococcus neoformans it was -3.69%.

For `CCCCc1ccc(NC(=O)Cn2nc3c(N4CC(C)CC(C)C4)nccn3c2=O)cc1` (configuration not stated), the Inhibition in the experiment with Klebsiella pneumoniae is 3.89%; with Candida albicans it was 4.16%; with Cryptococcus neoformans, -10.16%.

Turning to `Cc1ccc(Oc2nccn3c(=O)n(CC(=O)Nc4ccccc4Br)nc23)cc1`, the Inhibition with Klebsiella pneumoniae is 15.36%; in the experiment on Candida albicans, 1.31%; with Cryptococcus neoformans, -18.92%.
